Compound activity: PubChem, National Center for Advancing Translational Sciences (NCATS)
A selection: hits, their analogues and other compounds. The true share with any hit is near 3.3%.
Sm TGR inh: blocks Schistosoma mansoni thioredoxin glutathione reductase. Q962Y6. purified TGR, DTNB reduction, TNB absorbance 405 nm. Potency, µM (highest dose often 114 µM), actives largely listed as inhibitors. actives 3% (n = 360,000). AID 485364; also: nearly all actives have a fitted effect of over 60% in size
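Kinetic colorimetric format: TGR-catalysed, NADPH-driven DTNB reduction monitored via TNB absorbance. Enzyme dispensed at 20 nM; compound exposure 15 min at room temperature before reaction start.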
AmpC inh no detg: AmpC beta-lactamase inhibition without detergent; P00811; AmpC nitrocefin hydrolysis, absorbance 480 nm, 0.0001% Triton; Potency, µM (series often up to 57.1 µM), actives largely listed as inhibitors; actives 0.52% (n = 330,000); also: nearly all actives have a fitted effect of over 20% in size
Target sequence (P00811 whole entry, looked up): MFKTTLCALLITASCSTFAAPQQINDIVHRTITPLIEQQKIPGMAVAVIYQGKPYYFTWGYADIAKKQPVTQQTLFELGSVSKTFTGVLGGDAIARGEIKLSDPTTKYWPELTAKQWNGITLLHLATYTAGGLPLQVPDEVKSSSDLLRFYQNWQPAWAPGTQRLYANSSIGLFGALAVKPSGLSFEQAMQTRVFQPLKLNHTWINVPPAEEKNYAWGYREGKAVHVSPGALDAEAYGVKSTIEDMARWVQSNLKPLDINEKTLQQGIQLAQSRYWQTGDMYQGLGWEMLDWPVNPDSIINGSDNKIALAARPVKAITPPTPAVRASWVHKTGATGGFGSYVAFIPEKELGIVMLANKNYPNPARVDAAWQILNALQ
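AmpC (5.3 nM in the dispensed reagent) in 20 mM phosphate pH 7.0 with 0.01% (detergent screen) or 0.0001% Triton X-100 was preincubated with compounds for 15 min at room temperature. Nitrocefin was then added from an 800 uM solution, and hydrolysis was followed at 480 nm.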
AmpC inh detg: inhibitors of E. coli AmpC beta-lactamase with detergent. AID 485294. Potency, µM (doses to about 114 µM), actives largely listed as inhibitors. actives 0.041% (n = 370,000). P00811. AmpC hydrolysis of nitrocefin, absorbance 480 nm, 0.01% Triton; also: nearly all actives have a fitted effect of over 25% in size
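20 mM phosphate pH 7.0 + 0.01% (detergent screen) or 0.0001% Triton X-100; 5.3 nM AmpC reagent; cpd preinc 15 min RT; nitrocefin (800 uM stock) to start; A480 q20 s × 4 min; Activity was normalised to no-enzyme and no-compound control wells.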
Large screens that a line does not name were inactive. Calls follow the shape of the dose curve; as a rule, active = well fitted curve in the direction sought with a large enough effect; inconclusive = small, poorly fitted or top-dose-only effect, or another doubt; inactive = no such curve, though single readings can be large; an effect the other way counts as inactive or inconclusive.

CCN(CC)S(=O)(=O)c1cc(NC(=O)Cn2ncc(Cl)c(Cl)c2=O)ccc1C	Sm TGR inh 0.56µM
CCCCC(O)(CCN1CCOCC1)c1ccc(Cl)cc1 (configuration not stated)	Sm TGR inh 35.5µM
Cc1ccc2sc(C)[n+](CCO)c2c1	Sm TGR inh 25µM
CCOC(=O)c1c(Nc2ccc(C)c(C)c2)nnc(-c2ccccc2)c1-c1ccccc1	none (no result: AmpC inh no detg)
CC(=O)c1cc(-c2ccc(F)cc2)n(CCC(=O)Nc2nc3ccc(C)cc3s2)c1C	none (no result: AmpC inh no detg)
Cc1nn(C)c(C)c1S(=O)(=O)N(CC(=O)N1CCN(c2ccccc2)CC1)c1ccc(C(C)C)cc1	none (no result: AmpC inh no detg)
COc1ccc(OC)c(CNC(=O)c2cc(S(=O)(=O)N3CCC(C)CC3)cn2C)c1	none (no result: AmpC inh no detg)
CC(=O)Nc1sc(/C(C#N)=C/c2ccc(Cl)c(Cl)c2)nc1-c1ccc(C)cc1	AmpC inh no detg 4.47µM
O=C1NC(=O)N(c2ccccc2F)C(=O)/C1=C/c1ccc(Oc2ccc([N+](=O)[O-])cn2)cc1	Sm TGR inh 20µM
CCNC(=O)COc1ccc(/C=C2\COc3ccccc3C2=O)cc1OC	Sm TGR inh 39.8µM
COc1cc(CN(CC2CCCO2)C(=O)c2ccc(F)cc2)cc(OC)c1OC (configuration not stated)	none (no result: AmpC inh no detg)
Cc1ccc(Cl)cc1-n1c(=O)cc(N2CCN(C(=O)c3ccco3)CC2)[nH]c1=O	Sm TGR inh inconclusive
CC(C)OCCCn1c(=O)c2ccccc2n2c(-c3ccc(F)cc3)nnc12	none (no result: AmpC inh no detg)
Cc1ccc(NC(=S)Nc2cccc3cnccc23)cc1C	Sm TGR inh inconclusive
CN(O)/C=C/C(=O)c1ccc(Br)cc1	Sm TGR inh 8.91µM
COc1cccc2sc(N(Cc3cccnc3)C(=O)C3CCCCC3)nc12	none (no result: AmpC inh no detg)
C=C(C)C1(O)OC(=O)C=C1OC (configuration not stated)	Sm TGR inh 6.3µM
Cc1nn(Cc2ccccc2)c2c1C(c1ccc(Cl)cc1)C(C#N)=C(N)O2 (configuration not stated)	none
COc1cccc(NC(=O)C2C3C=CC(O3)C2C(=O)O)c1 (configuration not stated)	Sm TGR inh 35µM, AmpC inh detg inconclusive
Cc1ccc(C(c2cccc(Br)c2)c2c(C)[nH]c3ccccc23)s1 (configuration not stated)	Sm TGR inh 25µM (no result: AmpC inh no detg)
CCCCn1c(C(C)NC(=O)c2ccccc2)nc2ccccc21 (configuration not stated)	none (no result: AmpC inh no detg)
COc1ccc(C2C(C(=O)c3ccco3)=C(O)C(=O)N2CCc2ccccc2)cc1OC (configuration not stated)	none
CN(C(=O)CC1C(=O)NCCN1Cc1ccc(F)cc1)C1CCOCC1 (configuration not stated)	none
CC(=O)N1CCN(c2csc3ccc(Cl)cc3c2=O)CC1	none (no result: AmpC inh no detg)
CCCc1nc2c(sc3nc4c(cc32)COC(C)(C)C4)c(=O)n1CCN(C)C	none
O=C(CC1OC(=O)c2ccccc21)Nc1ccc(Cl)c(S(=O)(=O)N2CCCCC2)c1 (configuration not stated)	AmpC inh detg inconclusive
O=C1CC(N2CCSCC2)C(=O)N1c1ccc(Br)cc1 (configuration not stated)	Sm TGR inh inconclusive
CCN1CCN(c2oc(/C=C/c3cc(OC)c(OC)c(OC)c3)nc2C#N)CC1	none (no result: AmpC inh no detg)
CN(C)CCNc1oc(COc2ccc(Cl)cc2)nc1C#N	Sm TGR inh 28µM
O=C(N/N=C\C=C\c1ccco1)C1COc2ccccc2O1 (configuration not stated)	Sm TGR inh 3.2µM
O=S(=O)(Cc1ccccc1)NCc1cccnc1	AmpC inh detg inconclusive
Cc1ccc(NC(=O)C2CCCN(c3ncnc4c3nc3n4CCCCC3)C2)c(Br)c1 (configuration not stated)	none (no result: AmpC inh no detg)
CCCCC(CC)CNC(=O)CN1C(=O)CSc2ccc(S(=O)(=O)N3CCOCC3)cc21 (configuration not stated)	none (no result: AmpC inh no detg)
CCOc1ccc(CN2CCNC(=O)C2CC(=O)N(C)C2CCCCC2)cc1 (configuration not stated)	Sm TGR inh inconclusive
Cc1ccc(N=C2NC(=O)/C(=C/C=C/c3ccco3)S2)cc1	Sm TGR inh 45µM
C=CCC(Nc1ccccc1)C12C=CC(O1)C(C(=O)OC)=C2C(=O)OC (configuration not stated)	Sm TGR inh 6.3µM
CC1CC(C)CN(C(=O)/C=C/c2ccc([N+](=O)[O-])s2)C1 (configuration not stated)	Sm TGR inh 13µM
CCOC(=O)Nc1sc(NS(=O)(=O)c2ccccc2)nc1C	Sm TGR inh 50µM
Cc1ccc(C)c(CN2C(=O)C3(c4ccccc42)N(c2ccc(Cl)cc2)C(=O)CS3(=O)=O)c1 (configuration not stated)	none (no result: AmpC inh no detg)
Cc1cnc2c(c1SCC(=O)Nc1ccc(F)cc1F)c(=O)n(C)c(=O)n2C	none (no result: AmpC inh no detg)
Cc1nc2c(sc3nc4c(cc32)COC(C)(C)C4)c(=O)n1Cc1ccccc1	none
CC(=O)c1cc2c(cc1NC(=O)CCC1CCCC1)OCO2	none
CCN1CC2=C(OC(N)=C(C#N)C2c2cccs2)/C(=C/c2cccs2)C1 (configuration not stated)	Sm TGR inh 35µM
CN(Cc1ccc(Cl)cc1)C(=O)CCl	Sm TGR inh 1.78µM
Cc1ccc(N2NC(=O)/C(=C/c3ccc(-c4ccc(Cl)c(C(=O)O)c4)o3)C2=O)cc1C	none
COc1ccc(N2CC(NC(=O)c3ccc(S(=O)(=O)N4CCCCC4)cc3)CC2=O)cc1 (configuration not stated)	none (no result: AmpC inh no detg)
Cn1c(=O)[nH]c2cc(-c3noc(-c4ccc(F)cc4)n3)ccc21	none (no result: AmpC inh no detg)
COc1ccc(/C=C2\N=C3CCCCCN3C2=O)cc1OC	AmpC inh detg inconclusive
CCOc1ccc(/C=C/c2nc(C#N)c(N3CCC(C)CC3)o2)cc1	none (no result: AmpC inh no detg)
COc1cc(-c2cc(OC)c3c(C)oc(C)c3c(=O)c2)ccc1OC(=O)c1ccccc1Cl	none (no result: AmpC inh no detg)
COc1ccc(CCNC(=O)CCc2cn(Cc3ccccc3Cl)c3ccccc23)c(OC)c1	none (no result: AmpC inh no detg)
CCOC(=O)C(=O)C1=C(N2CCOCC2)/C(=C\c2ccc(F)cc2)CC1	Sm TGR inh 28µM
CN(C)/C=C/C(=O)c1ccc(Br)cc1	none (no result: Sm TGR inh)
COc1cc(Cl)c(C)cc1NC(=O)CN1c2ccccc2S(=O)(=O)c2ccccc21	none (no result: AmpC inh no detg)
CCC(CC)C(=O)Nc1ccc2nc(SCC(=O)N3CCc4ccccc43)sc2c1	none (no result: AmpC inh no detg)
Cc1cccc(NC(=S)NC(=O)/C=C/c2ccco2)n1	Sm TGR inh inconclusive
O=C(CC1SC(=O)N(c2ccccc2)C1=O)Nc1ccc(Br)cc1 (configuration not stated)	Sm TGR inh 3.2µM, AmpC inh no detg 8.9µM
CCn1cc(S(=O)(=O)c2cc(C)cc(C)c2)c(=O)c2cc(F)c(N3CCCC3)cc21	none (no result: AmpC inh no detg)
CCCc1nnc(NC(=O)c2cc(=O)c3cc(C)c(C)cc3o2)s1	none (no result: AmpC inh no detg)
COc1ccc(S(=O)(=O)N2CCCCCC2)cc1NC(=O)CC1OC(=O)c2ccccc21 (configuration not stated)	Sm TGR inh 39.8µM, AmpC inh detg inconclusive
Cn1nc(C(=O)N2CCN(c3ccccc3F)CC2)c2c1-c1ccccc1SC2	none (no result: AmpC inh no detg)
COc1ccc(N=C2NC(=O)/C(=C/C=C/c3ccccc3)S2)cc1	none
COc1ccc(OCCCCn2c(-c3ccc(Cl)cc3)nc3ccccc3c2=O)cc1	none (no result: AmpC inh no detg)
O=C1CS(=O)(=O)C2(C(=O)Nc3ccccc32)N1c1cccc(Cl)c1 (configuration not stated)	none (no result: AmpC inh no detg)
Nc1cc(OCC(F)(F)F)cc([N+](=O)[O-])c1	none
Cc1cccc2cc(/C=C/C(=O)c3ccco3)c(Cl)nc12	Sm TGR inh 7.9µM
